Only some compounds are listed: those with a hit (about 0.69% of all), similar ones and a draw of the others.
E coli growth-1 – blocks Escherichia coli growth; OD600, 23 h; hits give low values; OD600 absorbance (test concentration not listed); hit rate 0.21% among 330,000; AID 1053175;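 active means OD600 absorbance below the run mean of sample wells minus 3.6 SD, in any replicate, cut at about 0.56 in these data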
AddAB inh – less growth of phage-infected E. coli with AddAB. inhibition, % at 11.9 µM. E. coli expressing H. pylori AddAB, absorbance growth. hit rate 0.29% among 330,000. AID 435030; in the data active means inhibition above about 12%;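 further: 0% = vehicle wells of infected cells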
Tat transport – E. coli Tat transport inhibition | E. coli MC4100 TorA-mCherry Tat export, fluorescence | AID 488895 | inhibition, % at 10 µM | hit rate 0.036% among 340,000;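 active means mean replicate inhibition at least 50% and at least half of replicates individually reaching 50%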;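 further: exported cargo escapes ClpAP degradation while cytoplasmic cargo is degraded and loses fluorescence; 0% = median of neutral control wells and 100% = median of NaSCN control wells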
phage Ecoli inh – E. coli growth loss with phage present; inhibition, % at 11.9 µM; growth absorbance; AID 651602; hit rate 0.26% among 360,000; in the data active means inhibition above about 11%
PfHsp90 set2 – reduces growth (ATP signal) of yeast expressing P. falciparum Hsp90 | S. cerevisiae expressing PfHsp90, BacTiter-Glo ATP, 48 h; yeast lacking PDR1 and PDR3 efflux regulators | inhibition, % at 9.4 µM | hit rate 0.32% among 310,000 | AID 504621;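 active means every replicate shows inhibition above about 80%, whatever the replicate mean, limit read from the data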;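 further: 0% = DMSO neutral controls and 100% = 20 µM radicicol positive controls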
E coli growth-2 – counter-screen for AddAB inhibitors: E. coli growth inhibition; E. coli V3065 growth, OD600 absorbance, 18 h; hit rate 0.27% among 330,000; inhibition, % at 11.9 µM;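 active means inhibition above the campaign's mean inhibition across all tested compounds plus 3 SD, cut at about 9.9% in these data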;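 further: uninfected addAB+ strain grown without phage in ampicillin broth; 0% = DMSO wells and 100% = ciprofloxacin 0.95 µg/ml wells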
AddAB confirm – confirmation screen: growth loss of phage-infected E. coli expressing H. pylori AddAB. shares compounds with AddAB inh. E. coli V3065 expressing H. pylori AddAB, T4 phage, OD; T4 phage with gene 2 nonsense mutations. inhibition, % at 11.9 µM. hit rate 64% among 880. AID 488942;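 active means mean inhibition above a set limit taken from the earlier primary screen, cut at about 13% in these data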;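 further: higher means less bacterial growth since AddAB block lets phage replicate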
RecBCD counter – reduces growth of phage-infected RecBCD+ E. coli, AddAB inhibitor counter-screen; shares compounds with AddAB inh; E. coli V66 + mutant T4 phage, OD growth; inhibition, % at 11.9 µM; hit rate 73% among 880;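 active means mean inhibition above the mean of solvent-only control wells plus 3 SD, cut at about 4% in these data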;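 further: optical density read after an 18 h incubation at 37 °C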
bact viab count – reduces bacterial viability, AddAB inhibitor counter-screen; absorbance (AddAB counterscreen); inhibition, % at 11.9 µM; shares compounds with AddAB inh; hit rate 35% among 880; AID 488956; in the data active means inhibition above about 25%
Starred values were filed as active, the others as inactive; / = no result given.

SMILES | E coli growth-1 | AddAB inh | Tat transport | phage Ecoli inh | PfHsp90 set2 | E coli growth-2 | AddAB confirm | RecBCD counter | bact viab count
C=CCNC(=S)N1CCN(c2ncc3c(=O)c(C(=O)O)cn(CC)c3n2)CC1 | 0.46* | 20* | 7 | 3 | / | 11* | 89* | 3 | 26*
Cc1noc(/C=C/N(C)C)c1S(=O)(=O)N1CCN(c2ccc(F)cc2)CC1 | 0.7 | 3 | 1 | 1 | -23 | 1 | / | / | /
COc1cc(NC(=O)c2ccc([N+](=O)[O-])o2)ccc1NC(=O)c1ccco1 | 0.69 | 16* | -3 | 8 | 11 | 12* | 74* | 6.7* | 22
Oc1ccc(/C=N/NC(=S)Nc2cccnc2)c(O)c1 | / | 16* | 3 | 5 | 12 | 11* | 8 | 11* | 16
CCn1cc(C(=O)NCCc2ccccc2)c(=O)c2cc(F)c(N3CCN(C)CC3)cc21 | 0.6 | 21* | 7 | 2 | 1 | 13* | 71* | 0 | 22
Cc1ccc(C(=O)Nc2nnc(-c3ccco3)o2)cc1 | 0.56 | 11 | -7 | 4 | -5 | -2 | / | / | /
CCC(=O)Nc1ccc2nc(C)n(CC(=O)Nc3ccccc3)c(=O)c2c1 | 0.69 | -1 | 0 | 4 | 4 | -4 | / | / | /
O=C(NCc1ccco1)c1ccc([N+](=O)[O-])o1 | / | 35* | -2 | 8 | / | 9 | 76* | 6.6* | 15
O=C(NN1C(=O)CSC1=S)C(=O)NN1C(=O)CSC1=S | 0.66 | 12* | -7 | 13* | 0 | 12* | 34* | 16* | 28*
COc1ccc(C=NOCC(=O)OCC(=O)N(C)c2ccccc2)cc1 | 0.69 | / | / | / | / | / | / | / | /
COc1ccc(/C=N/NC(=S)SC)cc1OC | / | 18* | -1 | 8 | -33 | 13* | 44* | 12* | 30*
CCOC(=O)c1ccc(NC(=O)Nc2ccc(F)cc2)cc1 | 0.58 | 6 | 3 | 10 | -2 | 5 | / | / | /
CC(C)c1ccc(NC(=S)NC2CCCCCC2)cc1 | 0.7 | 98* | -4 | 1 | -2 | 87* | -4 | 1 | 1
COc1ccc(S(=O)(=O)N/N=C\c2ccc([N+](=O)[O-])o2)c(OC)c1 | / | 30* | -21 | 10 | -3 | 24* | 100* | 8.3* | 40*
Cc1ccc(OCC(=O)N2CCc3ccccc32)c([N+](=O)[O-])n1 | 0.67 | 24* | 4 | 8 | -14 | 19* | 46* | 5.4* | 43*
O=C(NCCC1=CCCCC1)C1CCN(C(=O)Cc2ccccc2)CC1 | 0.72 | 98* | -11 | 0 | 2 | 98* | -1 | 1 | 0
Cc1ccc(-c2noc(N=O)c2NO)cc1 | 0.61 | 24* | -15 | 5 | 5 | 19* | 33* | 7.9* | 31*
COC(=O)C1CC1C(NS(=O)(=O)c1ccc2ccccc2c1)c1ccccc1 (configuration not stated) | 0.69 | / | / | / | / | / | / | / | /
CCCCOC(=O)C(C)Oc1ccc(=O)n(-c2ccccc2)n1 (configuration not stated) | 0.77 | 21* | -3 | 2 | 13 | 5 | 4 | 1 | -3
NC1C2CN(c3nc4c(cc3F)c(=O)c(C(=O)O)cn4-c3ccc(F)cc3F)CC12 (configuration not stated) | 0.044* | 100* | 109* | / | 4 | 98* | 99* | 100* | 101*
O=C(N/N=C/c1ccc([N+](=O)[O-])o1)C1CCCC1 | / | 12* | -5 | 8 | -7 | 9 | 74* | 5.0* | 13
COc1ccc(S(=O)(=O)NN=Cc2ccc3c(c2)OCO3)c(OC)c1 | 0.71 | / | / | / | / | / | / | / | /
CCCN1CCN(C(=O)c2cc3c(s2)-c2ccccc2OC3)CC1 | 0.72 | 15* | 1 | 8 | / | 13* | 23* | 7.3* | 16
CCn1cc(C(=O)O)c(=O)c2cc(F)c(N3CCNCC3)cc21 | / | 99* | 94* | / | 1 | 99* | 103* | 102* | 103*
CCCS(=O)(=O)N1CCC(C(=O)NCc2ccccc2Cl)CC1 | 0.73 | 12* | -5 | 6 | 1 | 7 | 14* | 5.8* | 12
SMILES | E coli growth-1 | AddAB inh | Tat transport | phage Ecoli inh | PfHsp90 set2 | E coli growth-2 | AddAB confirm | RecBCD counter | bact viab count
Cc1ccc(S(=O)(=O)NN=Cc2ccc(C)o2)cc1 | 0.69 | / | / | / | / | / | / | / | /
CCCOc1ccccc1/C=N/Nc1ccnc(=O)[nH]1 | / | 13* | 4 | 1 | 12 | 21* | 100* | 4 | 68*
Cc1ccc(S(=O)(=O)N2CCC(C(=O)OCc3ccccc3)CC2)cc1C | 0.63 | 21* | 10 | -1 | 1 | 8 | -5 | -1 | -4
CC(=NOCc1ccccc1)c1c(O)cc(C(C)C)n(-c2ccccc2)c1=O | 0.7 | / | / | / | / | / | / | / | /
O=C(/C=C\Nc1ccc2c(c1)OCO2)c1ccc2c(c1)OCO2 | 0.74 | 4 | 2 | 4 | 7 | -1 | / | / | /
CC(=NNc1cc(Cl)nc(C)n1)c1ccccc1 | 0.68 | / | / | / | / | / | / | / | /
Oc1c(C(c2ccccn2)N2CCCCC2)cc(Cl)c2cccnc12 (configuration not stated) | 0.65 | 0 | -2 | 10 | 5 | -1 | / | / | /
CCOc1ccc(S(=O)(=O)Nc2ccc(C(=O)NNC(=O)c3ccncc3)cc2)cc1 | 0.69 | 1 | -6 | 4 | 16 | 1 | / | / | /
COCc1cc(/C=N\NC(=O)c2ccc(Cl)cc2)ccc1OC | / | 1 | -3 | 2 | 3 | 0 | / | / | /
COCCNC(=S)NN=C(C)c1ccc(Cl)c(Cl)c1 | 0.64 | / | / | / | / | / | / | / | /
CC(=O)NN=C(C)C1COc2ccccc2O1 (configuration not stated) | 0.65 | / | / | / | / | / | / | / | /
COC(=O)C1=C(C(=O)OC)C2Nc3ccccc3[C@@]23CC(C(=O)OC)N(C(C)=O)C3=N1 (some centres not stated) | 0.68 | / | / | / | / | / | / | / | /
CC(C)CCN(C)C1CCN(C(=O)Nc2c(F)cccc2F)CC1 | 0.72 | 28* | -1 | 4 | 14 | 5 | -3 | 1 | -1
Cc1cc(C=NNC(=O)c2c(Br)cnn2C)c(C)n1-c1cccc(Br)c1 | 0.64 | / | / | / | / | / | / | / | /
O=C(NCc1cccnc1)c1ccc([N+](=O)[O-])o1 | 0.5* | 17* | -7 | 17* | / | 13* | 71* | 7.9* | 18
NC(=O)NN=Cc1ccc(-n2nncc2-c2ccc(Cl)cc2)cc1 | 0.69 | / | / | / | / | / | / | / | /
COc1ccc(N2C(=O)C(=Cc3ccc([N+](=O)[O-])cc3)N=C2C)c(OC)c1 | 0.69 | / | / | / | / | / | / | / | /
O=C(Nc1ccc(Cl)cc1)ON=C1CCCC1 | 0.66 | 23* | -8 | 4 | -1 | 9 | -2 | 1 | -2
O=C(OCc1nnc(-c2ccccc2)o1)c1ccc([N+](=O)[O-])o1 | 0.66 | 1 | -2 | 6 | / | 3 | / | / | /

Compound activity deposited in PubChem BioAssay by several laboratories.
